Assay results published in PubChem BioAssay (EPA / NIEHS).
Values joined by “and” are separate entries in the source; they are usually repeats but may differ in a detail not shown here. Equal values may be shown once. The source holds several records for some structures; these can differ, active in one and inactive in another. Active and inactive are the calls of the source. Rule for the calls: active = hit-call score of the fitted dose curve at least 0.9, where 1 is the maximum; inactive = score below 0.9.

How the values were obtained:
[1] = read-out: C-C motif chemokine 2 (Homo sapiens) (UniProt P13500); experiment: BSK_KF3CT_MCP1: BioMAP Diversity Plus: KF3CT Assay for Monocyte Chemoattractant Protein 1 (MCP1/CCL2) Biomarker Activity (AID 2283073); details: primary human keratinocytes with fibroblasts; actives raise or lower the signal
Method in brief: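 ELISA readout of MCP-1 after 24 h chemical dosing of a human skin primary co-culture of keratinocytes and foreskin fibroblasts. Activity was fitted in both directions against DMSO.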

[2] = read-out: Matrix Metallopeptidase 9 (MMP9), MMP9 (gene 4318); experiment: BSK_KF3CT_MMP9: BioMAP Diversity Plus: KF3CT Assay for Matrix Metallopeptidase 9 (MMP9) Biomarker Activity (AID 2283074); details: primary human keratinocytes with fibroblasts; actives raise or lower the signal;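 for AC50: MMP9 protein level quantified by ELISA in the co-culture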
Method in brief: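 Human keratinocyte/foreskin fibroblast co-culture; compound added; 24 h; MMP-9 by ELISA; bidirectional fit vs DMSO baseline.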

[3] = read-out: urokinase plasminogen activator (uPA), PLAU (gene 5328); experiment: BSK_KF3CT_uPA: BioMAP Diversity Plus: KF3CT Assay for urokinase plasminogen activator (uPA) Biomarker Activity (AID 2283075); details: primary human keratinocytes with fibroblasts; actives raise or lower the signal
Method in brief: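 ELISA readout of uPA, analyzed for signal gain or loss relative to DMSO, from a human primary keratinocyte–foreskin fibroblast co-culture measured 24 h after chemical treatment.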

CD40, CD40 (gene 958) = experiment: BSK_LPS_CD40: BioMAP Diversity Plus: LPS Assay for CD40 Biomarker Activity (AID 2283076); details: primary human HUVEC with PBMC; actives raise or lower the signal
Method in brief: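 Cells were dosed, incubated 24 h, then assayed for CD40 by ELISA. Gain or loss of signal was analysed relative to DMSO controls. The culture paired human umbilical vein endothelium with peripheral blood mononuclear cells.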

[4] = read-out: E-selectin (Homo sapiens) (UniProt P16581); experiment: BSK_LPS_Eselectin: BioMAP Diversity Plus: LPS Assay for Eselectin Biomarker Activity (AID 2283077); details: primary human HUVEC with PBMC; actives raise or lower the signal
Method in brief: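 Primary human vascular co-culture (endothelium plus PBMC) was dosed with chemical, then E-selectin quantified by ELISA at 24 h. Endpoint values derive from bidirectional curve fitting relative to DMSO.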

[5] = read-out: Interleukin-8 (IL8), CXCL8 (gene 3576); experiment: BSK_LPS_IL8: BioMAP Diversity Plus: LPS Assay for Interleukin-8 (IL8) Biomarker Activity (AID 2283078); details: primary human HUVEC with PBMC; actives raise or lower the signal
Method in brief: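 Readout is IL-8 by ELISA, taken 24 h after compounds were added to LPS-stimulated endothelial/PBMC co-cultures. Both increases and decreases relative to DMSO control were scored through bidirectional fitting.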

[6] = read-out: Interleukin-1 alpha (IL1a), IL1A (gene 3552); experiment: BSK_LPS_IL1a: BioMAP Diversity Plus: LPS Assay for Interleukin-1 alpha (IL1a) Biomarker Activity (AID 2283080); details: primary human HUVEC with PBMC; actives raise or lower the signal
Method in brief: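 ELISA read-out of IL-1 alpha from a human primary vascular co-culture (endothelium plus PBMC) under LPS, sampled 24 hours post-dosing. Activity was fitted in both directions relative to DMSO controls.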

[7] = read-out: Monocyte Chemoattractant Protein-1 (MCP1), CCL2 (gene 6347); experiment: BSK_LPS_MCP1: BioMAP Diversity Plus: LPS Assay for Monocyte Chemoattractant Protein-1 (MCP1) Biomarker Activity (AID 2283081); details: primary human HUVEC with PBMC; actives raise or lower the signal;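 for AC50: secreted MCP-1 protein quantified by ELISA in culture supernatant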
Method in brief: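 Human endothelial–PBMC co-cultures were dosed with chemical, then LPS-driven MCP-1 levels were quantified by ELISA at 24 h. Activity in either direction was fitted versus DMSO negative control.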

[8] = BSK_LPS_PGE2: BioMAP Diversity Plus: LPS Assay for Prostaglandin E2 (PGE2) Biomarker Activity (AID 2283082); details: primary human HUVEC with PBMC; actives raise or lower the signal;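 for AC50: secreted prostaglandin E2 measured by ELISA in LPS-stimulated co-culture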
Method in brief: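 Endpoint derived from bidirectional curve fitting versus DMSO of ELISA-measured PGE2 in LPS-stimulated human primary vascular co-culture (HUVEC with PBMC) harvested at 24 h.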

[9] = BSK_LPS_SRB: Viability Assessment in the BioMAP Diversity Plus: LPS Assay (AID 2283079); details: primary human HUVEC with PBMC;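 note: total protein by sulforhodamine B absorbance as a cytotoxicity measure; measured one day after compound addition; fitted in both directions against DMSO so loss or gain of signal counts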
Method in brief: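 Readout is SRB absorbance at 560 nm (0.1% stain, TCA-fixed parallel cultures) as a total-protein cytotoxicity measure. Cells: primary human umbilical vein endothelium plus peripheral blood mononuclear cells, 24 h after chemical exposure; DMSO served as baseline.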

Measured: AC50

E-selectin (Homo sapiens), sequence (P16581 whole entry, looked up): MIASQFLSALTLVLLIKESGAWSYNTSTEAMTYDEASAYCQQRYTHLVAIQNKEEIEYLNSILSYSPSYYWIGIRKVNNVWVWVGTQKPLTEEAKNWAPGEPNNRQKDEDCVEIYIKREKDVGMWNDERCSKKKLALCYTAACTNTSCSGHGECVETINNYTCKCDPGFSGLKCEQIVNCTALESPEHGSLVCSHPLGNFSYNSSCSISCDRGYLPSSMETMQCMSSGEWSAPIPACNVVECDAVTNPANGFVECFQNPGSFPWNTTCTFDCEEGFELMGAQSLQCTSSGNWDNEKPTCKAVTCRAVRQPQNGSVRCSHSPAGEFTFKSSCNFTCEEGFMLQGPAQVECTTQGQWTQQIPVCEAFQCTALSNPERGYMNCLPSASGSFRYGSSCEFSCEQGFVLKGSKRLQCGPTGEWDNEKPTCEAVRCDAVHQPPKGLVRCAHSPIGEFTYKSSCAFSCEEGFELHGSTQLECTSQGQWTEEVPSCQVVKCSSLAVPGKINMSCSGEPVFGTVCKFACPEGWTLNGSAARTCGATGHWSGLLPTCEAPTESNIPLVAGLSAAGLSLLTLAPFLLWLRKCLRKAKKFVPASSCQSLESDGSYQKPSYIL

CCCCCc1ccc(O)cc1
active: [1] 9.12 µM | [2] 20 µM | [3] 14.8 µM | CD40, CD40 (gene 958) 29.5 µM | [4] 31.4 µM | [5] 36.1 µM | [6] 31.7 µM | [7] 31.4 µM | [8] 1.39 µM

CCCCCCCCCCCCCCC
inactive: [1] | [2] | [3] | CD40, CD40 (gene 958) | [4] | [5] | [9] | [6] | [7] | [8]

O=C(O)CCC(F)(F)C(F)(F)C(F)(F)C(F)(F)C(F)(F)C(F)(F)F
active: CD40, CD40 (gene 958) 15.6 µM | [5] 30 µM and 51.1 µM and 38.9 µM | [6] 12.9 µM and 30 µM
inactive: [1] | [2] | [3] | CD40, CD40 (gene 958) | [4] | [9] | [6] | [7] | [8]

CCCCC=O
inactive: [1] | [2] | [3] | CD40, CD40 (gene 958) | [4] | [5] | [9] | [6] | [7] | [8]

Cc1cccc2c1ccc1ccccc12
inactive: [1] | [2] | [3] | CD40, CD40 (gene 958) | [4] | [5] | [9] | [6] | [7] | [8]

Oc1ccc(Cc2ccccc2O)cc1
inactive: [1] | [2] | [3] | CD40, CD40 (gene 958) | [4] | [5] | [9] | [6] | [7]
active: [8] 1.77 µM and 3.97 µM

CCCCCCCCCCCCCCCCCC[N+](C)(C)Cc1ccccc1
inactive: [8]
active: [1] 6.52 µM | [2] 2.75 µM | [3] 2.95 µM | CD40, CD40 (gene 958) 2.74 µM | [4] 2.87 µM | [5] 5.17 µM | [6] 2.71 µM | [7] 2.97 µM

CCCCCCCCCCCC
inactive: CD40, CD40 (gene 958) | [9] | [7]
active: [1] 6.76 µM and 8.48 µM | [2] 6.78 µM and 7.3 µM | [3] 11.1 µM | CD40, CD40 (gene 958) 20 µM | [4] 30.5 µM and 32.7 µM | [5] 33.1 µM and 30.7 µM | [6] 14.4 µM and 29.6 µM | [7] 36.3 µM | [8] 12.9 µM and 14 µM

O=C(CC(=O)C(F)(F)C(F)(F)C(F)(F)F)c1cccs1
inactive: [1] | [3] | CD40, CD40 (gene 958) | [4] | [5] | [6] | [8]
active: [2] 2.38 µM and 4.67 µM | CD40, CD40 (gene 958) 22.9 µM | [9] 26.4 µM and 37.3 µM | [7] 30 µM and 40.4 µM

O=C(c1ccccc1)c1ccccc1
active: [8] 0.569 µM
inactive: [1] | [2] | [3] | CD40, CD40 (gene 958) | [4] | [5] | [6] | [7]

O=P(O)(O)CCC(F)(F)C(F)(F)C(F)(F)C(F)(F)C(F)(F)C(F)(F)C(F)(F)C(F)(F)F
active: CD40, CD40 (gene 958) 30 µM | [8] 30 µM
inactive: [1] | [2] | [3] | CD40, CD40 (gene 958) | [4] | [5] | [6] | [7] | [8]

CC(C)(C)c1ccc(O)c(O)c1
inactive: [1] | [3] | [8]
active: [2] 20 µM | CD40, CD40 (gene 958) 20 µM | [4] 33.4 µM | [5] 30.6 µM | [9] 31.4 µM | [6] 29.3 µM | [7] 29.1 µM

CN(C)c1ccc(C(=C2C=CC(=[N+](C)C)C=C2)c2ccccc2)cc1
inactive: [5]
active: [1] 0.699 µM | [2] 0.0207 µM | [3] 0.465 µM | CD40, CD40 (gene 958) 0.0133 µM | [4] 0.0082 µM | [6] 0.00944 µM | [7] 0.0133 µM | [8] 0.0082 µM

O=C(NO)c1ccccc1
inactive: [1] | [2] | [3] | CD40, CD40 (gene 958) | [4] | [5] | [9] | [6] | [7] | [8]

O=C1NS(=O)(=O)c2ccccc21
inactive: [1] | [2] | [3] | CD40, CD40 (gene 958) | [4] | [5] | [9] | [6] | [7] | [8]

Cc1ccc(C(=O)c2ccccc2)cc1
inactive: [1] | [2] | [3] | CD40, CD40 (gene 958) | [4] | [5] | [6] | [7]
active: [8] 1.05 µM

CN(Cc1cnc2nc(N)nc(N)c2n1)c1ccc(C(=O)N[C@@H](CCC(=O)O)C(=O)O)cc1
inactive: [1] | [2] | [3] | CD40, CD40 (gene 958) | [4] | [5] | [9] | [6] | [7] | [8]
active: [3] 4.77 µM | [7] 0.1 µM

CC1=NN(c2ccccc2)C(=O)C1
inactive: [1] | [2] | [3] | CD40, CD40 (gene 958) | [4] | [5] | [9] | [6] | [7] | [8]

CCCCC(CC)C(=O)OCCOCCOCCOCCOC(=O)C(CC)CCCC (centres undefined)
inactive: [1] | [2] | [3] | CD40, CD40 (gene 958) | [4] | [5] | [9] | [6] | [7] | [8]

C=COC(=O)C(C)(C)CCCCCC
inactive: [8]
active: [1] 25.9 µM | [2] 33 µM | [3] 28 µM | CD40, CD40 (gene 958) 31.7 µM | [4] 30.6 µM | [5] 33.1 µM | [6] 33.6 µM | [7] 31 µM

C[C@]12CC[C@@H]3c4ccc(O)cc4CC[C@H]3[C@@H]1C[C@@H](O)[C@@H]2O
inactive: [1] | [2] | [3] | CD40, CD40 (gene 958) | [4] | [5] | [6] | [7] | [8]

CCCCCCCCCCCCOS(=O)(=O)O
active: [1] 20 µM | [2] 30.9 µM | [3] 31.1 µM
inactive: CD40, CD40 (gene 958) | [4] | [5] | [6] | [7] | [8]

CCOC(=O)CN[C@@H](C(=O)N1CC[C@H]1C(=O)NCc1ccc(/C(N)=N/O)cc1)C1CCCCC1
inactive: [1] | [2] | [3] | CD40, CD40 (gene 958) | [4] | [5] | [9] | [6] | [7] | [8]

O=C(O)CCC(F)(F)C(F)(F)C(F)(F)C(F)(F)C(F)(F)F
active: [5] 5.95 µM
inactive: [1] | [2] | [3] | CD40, CD40 (gene 958) | [4] | [5] | [6] | [7] | [8]

O=C(O)C(F)(F)OC(F)(F)C(F)(F)OC(F)(F)C(F)(F)OC(F)(F)C(F)(F)C(F)(F)C(F)(F)F
active: [1] 8.05 µM and 8.01 µM | [2] 8.13 µM and 8.24 µM | [3] 14.5 µM and 15.7 µM | CD40, CD40 (gene 958) 30 µM and 36.5 µM | [4] 54.1 µM and 50.8 µM | [5] 47.5 µM and 26 µM | [6] 44.4 µM and 40.1 µM | [7] 52.4 µM and 46.7 µM | [8] 37.8 µM and 25.8 µM

Clc1ccc(Nc2nnc(Cc3ccncc3)c3ccccc23)cc1
active: [2] 7.58 µM
inactive: [1] | [3] | CD40, CD40 (gene 958) | [4] | [5] | [6] | [7] | [8]

O=S(=O)(O)C(F)(F)C(F)(F)C(F)(F)C(F)(F)C(F)(F)C(F)(F)C(F)(F)C(F)(F)C(F)(F)C(F)(F)F
inactive: [1] | [3] | [6] | [7] | [8]
active: [2] 11.9 µM and 5.3 µM | CD40, CD40 (gene 958) 13.3 µM and 16.5 µM | [4] 24.7 µM and 768 nM | [5] 23.4 µM and 20.3 µM | [6] 19.4 µM | [7] 6.6 µM
